# A selection: hits, their analogues and other compounds. The true share with any hit is near 4%.
# Mdm2 MdmX PPI: inhibitors of human Mdm2-MdmX association, primary screen, cell-based, luminescence, split luciferase, SaOS-2, uHTS | Protein Mdm4 (Homo sapiens) + E3 ubiquitin-protein ligase Mdm2 (Homo sapiens), … | SaOS-2 split-luciferase Mdm2/MdmX complementation | inhibition, % at 8 µM | 3% of 330,000 active;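 active means inhibition of at least 50% at 8 µM in the primary screen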
# 697 NFkB inh: inhibitors of PMA/ionomycin-induced NF-kB reporter, 697 cells, primary screen, B-cell NF-kB inhibitor project, cell-based, luminescence, uHTS | 697 B-cell NF-kB luciferase reporter, 16 h | 0.33% of 330,000 active | AID 435022, 2010 | inhibition, % at 4 µM; in the data active means inhibition above about 35%
# Beta cell apopt: inhibitors of cytokine-induced beta cell apoptosis, primary screen, luminescence | AID 435005, 2010 | protection from apoptosis, % (no concentration beside the values) | 0.8% of 300,000 active | INS-1E cytokine-induced death, ATP luminescence, 48 h; percent of positive-control rescue, neutral wells zero;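 active means Every replicate reaches about 75%, or at least half do and their mean reaches it too, limit read from the data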;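 further: 0% = cytokine-treated negative control wells and 100% = positive control rescue; higher means more ATP so stronger rescue from cytokine killing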
# Jurkat NFkB inh: inhibitors of induced NF-kB luciferase reporter, primary screen, TCR NF-kB activation inhibitor project, cell-based, luminescence, uHTS | AID 435003, 2010 | Jurkat, PMA/ionomycin-induced NF-kB luciferase reporter | inhibition, % at 4 µM | 0.53% of 330,000 active; in the data active means inhibition above about 50%
# Gli-Sufu block: Gli-Sufu pathway antagonists, primary screen, luciferase luminescence, Sufu-KO-LIGHT cells, uHTS | Sufu-KO-LIGHT fibroblasts, Gli luciferase reporter luminescence | inhibition, % at 5 µM | 0.74% of 340,000 active | AID 588413, 2011;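 active means inhibition above about 55%, limit read from the data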;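 further: 0% = DMSO-treated cells and 100% = wells with medium but no cells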
# Gli-Sufu confirm: Gli-SUFU pathway antagonists, confirmation, single concentration, luciferase luminescence, Sufu-KO-LIGHT cells; Gli luciferase reporter; inhibition, % at 5 µM; shares compounds with Gli-Sufu block; 40% of 2,500 active;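 active means mean inhibition at 5 µM reaching about 45%, limit read from the data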;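 further: plate controls were DMSO-treated cells for no effect and wells lacking cells for full effect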
# Gli cytotox: cytotoxicity in Sufu-KO-LIGHT cells, confirmation, cytotoxicity control for Gli-SUFU antagonist project, cell-based, ATP luminescence, single concentration. shares compounds with Gli-Sufu block. cytotoxicity, % at 5 µM. 32% of 2,500 active. AID 651994, 2013;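 active means mean cytotoxicity at 5 µM above about 25%, limit read from the data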;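 further: cells exposed to compound overnight for roughly 16 to 18 hours; plate controls were DMSO wells with cells for no effect and medium without cells for full effect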
# Wnt3a counter: Wnt3a reporter signal inhibition, confirmation, counter-screen for Gli-SUFU antagonist project, Wnt-LIGHT cells, luminescence, single concentration. Wnt3a-driven luciferase reporter. shares compounds with Gli-Sufu block. inhibition, % at 6.25 µM. 20% of 2,500 active. AID 651995, 2013;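 active means mean inhibition above about 25%, limit read from the data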
# Numbers without * were called inactive; nt = no result shown.
SMILES,Mdm2 MdmX PPI,697 NFkB inh,Beta cell apopt,Jurkat NFkB inh,Gli-Sufu block,Gli-Sufu confirm,Gli cytotox,Wnt3a counter
Cc1ccc(C(=O)NCC(=O)NCC(c2cccs2)N2CCOCC2)cc1C (centres undefined),-21,-1,-6,-1,-1,nt,nt,nt
COc1ccc(CCN2CC(C(=O)O)CC2=O)cc1 (centres undefined),18,20,-2,5,96*,3,3,-5
Cc1cc(S(=O)(=O)N2CCCC(C(=O)Nc3ccc(C(=O)O)cc3)C2)ccc1Cl (centres undefined),1,-1,3,-5,55*,16,-7,14
CCOc1ccc(S(=O)(=O)N2CCN(C(=O)c3ccccc3Cc3ccccc3)CC2)cc1,21,4,-2,23,-12,nt,nt,nt
CCc1c(C)nc2cc(-c3ccc(OC)c(OC)c3)nn2c1NCC1CC1,28,-57,nt,-44,74*,74*,27*,35*
O=C(Cc1ccc(Cl)cc1)Nc1cccc(S(=O)(=O)N2CCCCC2)c1,19,-11,-7,-12,5,nt,nt,nt
O=C(c1ccccc1)c1ccc2nc(-c3ccc(NC(=O)c4ccccc4Br)cc3)[nH]c2c1,29,0,nt,-6,5,nt,nt,nt
O=C(c1cc(COc2cccc(C(F)(F)F)c2)on1)N1CCC(c2ccncc2)CC1,26,-57,111*,17,51,62*,37*,-77
O=C(OC[C@H]1O[C@@H](OC(=O)c2cc(O)c(O)c(OC(=O)c3cc(O)c(O)c(O)c3)c2)[C@H](OC(=O)c2cc(O)c(O)c(OC(=O)c3cc(O)c(O)c(O)c3)c2)[C@@H](OC(=O)c2cc(O)c(O)c(OC(=O)c3cc(O)c(O)c(O)c3)c2)[C@@H]1OC(=O)c1cc(O)c(O)c(OC(=O)c2cc(O)c(O)c(O)c2)c1)c1cc(O)c(O)c(OC(=O)c2cc(O)c(O)c(O)c2)c1,nt,nt,12,nt,nt,nt,nt,nt
O=c1ccc(-c2ccc(S(=O)(=O)NCC3CCN(Cc4cccc(F)c4)CC3)s2)n[nH]1,-15,1,1,-21,59*,13,22,-5
O=[N+]([O-])c1cc([N+](=O)[O-])c(Oc2cc(F)cc(F)c2)cc1NN1CCCCC1,2,8,16,-5,0,nt,nt,nt
Cc1ccc(N(CC(=O)NCc2ccco2)C(=O)CNS(=O)(=O)c2ccccc2)c(C)c1,3,2,3,-15,7,nt,nt,nt
COc1ccc(S(=O)(=O)N2CCN(C(=O)C3CC3)CC2)cc1,-3,-3,0,1,30,nt,nt,nt
COc1cccc(-c2cc(C(F)(F)F)n3nc(N)nc3n2)c1,8,6,7,-3,78*,29,12,-15
CCOCCCn1c(SCc2nc3ccccc3s2)nc2ccccc2c1=O,-20,-82,6,-29,54,30,16,-145
Cc1ccc(CS(=O)(=O)CCC(=O)NCc2ccccc2Cl)cc1,19,9,2,-11,53,8,22,-16
N#C/C(=C/c1ccc(Sc2nc3ccccc3[nH]2)o1)c1cccc(F)c1,22,-4,-3,-5,-4,nt,nt,nt
N#Cc1ccc(S(=O)(=O)N2CCN(C(=O)c3cn(-c4ccccc4)nc3-c3cccnc3)CC2)cc1,nt,nt,nt,nt,-12,nt,nt,nt
O=C(OCc1ccccc1)/C(=C(\O)c1ccccc1Br)c1ccc(-c2ccccc2)cn1,19,19,9,-6,12,nt,nt,nt
COC(=O)COc1cccc(NC(=O)C(c2ccccc2)c2ccccc2)c1,-9,-11,nt,-1,2,nt,nt,nt
Cc1ccc(NC(=O)CN(C)C(=O)C(Sc2ccccc2)c2ccccc2)cc1 (centres undefined),-9,6,-4,-9,-4,nt,nt,nt
CCOC(=O)c1ccc(NC(=O)COc2ccc(CNCCO)cc2OCC)cc1,2,9,0,3,17,nt,nt,nt
